Screen size: about 200,000 compounds; about 18,000 (9%) were called active. What follows is part of a selection rich in actives, with near analogues and random picks from the rest. A number with no mark means an inactive call. Rule as the data show it: active = inhibition above about 50%; inactive = the rest.
Assay: Leishmania major promastigote growth inhibition, primary screen (AID 1063);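 also: promastigotes grown with compound for 44 hours at 28 °C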
Conditions: Leishmania major promastigotes, resazurin fluorescence viability; at 10 µM; stronger effect = higher value

SMILES	inhibition
COc1ccc(OC)c(Nc2nc(-c3ccc(O)c(O)c3)cs2)c1	20.7%
CC(C)(C)NC(=O)NC(=O)CN1CCC(Cc2ccccc2)CC1	-1.19%
CN1CCN(CC(O)COCc2ccc3c(c2)OCO3)CC1 (stereo unspecified)	-2.38%
COCCn1c(=O)[nH]c(=O)c2cc(C(=O)c3cc(OC)ccc3O)cnc21	0.78%
NC(=O)C1CCN(C(=O)COc2cccc3cccnc23)CC1	-6.58%
OC(COc1ccccc1)Cn1cc(Br)cn1 (stereo unspecified)	-7.06%
COC(=O)CSc1ccc2nnc(CCNS(=O)(=O)c3ccc(C)cc3)n2n1	2.97%
CCCn1c(N)c(C(=O)CSc2nc3ccccc3c(=O)n2-c2ccc(OC)cc2)c(=O)[nH]c1=O	-3.93%
CC(CC(=O)N1CCN(c2ccccc2)CC1)c1ccccc1 (stereo unspecified)	-5.82%
CCCCCCCCC(=O)NCCOc1ccccc1	-9.39%
CCOC(=O)C1CCCN(C(=O)/C=C/c2ccc(OC)cc2)C1 (stereo unspecified)	7.27%
CC(C)OC(=O)Cn1nc(C(F)(F)F)c2c1CCCC2	-5.66%
COC(C(=O)Nc1ccc(C(C)=O)cc1)c1ccccc1 (stereo unspecified)	-5.21%
COc1ccc(CCNC(=O)CN(c2ccccc2)S(C)(=O)=O)cc1OC	-7.09%
OCCC1CN(Cc2ccc3nsnc3c2)CCN1C1CCCC1 (stereo unspecified)	20.1%
COc1ccc(/C=N/NC(=O)CNC(=O)c2ccc(S(=O)(=O)N3CCCC3)cc2)c(OC)c1	28.7%
Cc1ccc(S(=O)(=O)c2c(N)n(C)c3nc4ccccc4nc23)cc1	99.1% (active)
COc1ccc(Cn2c(=O)cc(C)[nH]c2=S)cc1	-4.72%
O=C(NC1CCCC1)C(c1ccc(N2CCOCC2)cc1)N(C(=O)c1ccco1)c1ccccc1F (stereo unspecified)	3.7%
N/C(=N\OC(=O)CC1CCCCC1)c1ccccc1	57.8% (active)
CC(NC(=O)COC(=O)c1cc(=O)[nH]c2ccccc12)c1ccccc1 (stereo unspecified)	-4.71%
Cc1ccc(C)c(N(CC(=O)NCc2ccco2)C(=O)CCC(=O)Nc2ccccn2)c1	53.3% (active)
O=C(Nc1ccc2ccccc2c1)/C(=C/c1cccc(Br)c1)NC(=O)c1ccco1	76.3% (active)
CCOC(=O)C1=C(C)N=C2c3ccccc3C(=O)C2C1c1ccc(Br)cc1 (stereo unspecified)	99.4% (active)
O=c1c2c(nc3n1CCCCC3)sc1c(O)cccc12	-1.41%
COc1ccc(NC(=O)c2cccc(NC(=O)c3ccco3)c2)c(OC)c1	99.3% (active)
